# Screens (PubChem)
# HP1b binding inh = inhibitors of HP1-beta chromodomain binding to methylated histone tails; AlphaScreen HP1-beta / biotin-H3K9me3 peptide binding; Potency, µM (highest dose often 114 µM), for inactives: at the highest dose activity change, negative = inhibition, hits mostly inhibitors; 390,000 compounds, 0.56% hits; AID 540317; also: nearly all actives have a fitted effect of over 70% in size
# Target sequence (P83916 whole entry, looked up): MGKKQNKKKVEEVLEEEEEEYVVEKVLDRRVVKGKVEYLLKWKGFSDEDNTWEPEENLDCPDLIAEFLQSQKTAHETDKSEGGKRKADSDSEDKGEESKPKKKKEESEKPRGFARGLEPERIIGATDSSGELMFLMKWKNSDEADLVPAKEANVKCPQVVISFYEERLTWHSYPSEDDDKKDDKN
#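 HP1-beta protein (50 nM final) preincubated 30 min at room temperature with biotinylated H3(1-18)K9me3 peptide (50 nM) in PBS pH 7.4, 0.01% Tween-20, then compound added for 30 min. AlphaScreen streptavidin donor/nickel chelate acceptor beads (10 ug/mL final), 30 min dark, luminescence read.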
# G9a inh = blocks human histone lysine methyltransferase G9a | Q96KQ7 | Potency, µM (highest dose often 102 µM), for inactives: top-dose activity, negative = inhibition, most hits filed as inhibitors | 350,000 compounds, 8.8% hits | G9a H3K9 monomethylation, AlphaScreen, 2 h; also: % is scaled to controls: 0 for no effect and ±100 for the full control effect; nearly all actives have a fitted effect of over 75% in size
# Target sequence (Q96KQ7 913-1193 limits assumed): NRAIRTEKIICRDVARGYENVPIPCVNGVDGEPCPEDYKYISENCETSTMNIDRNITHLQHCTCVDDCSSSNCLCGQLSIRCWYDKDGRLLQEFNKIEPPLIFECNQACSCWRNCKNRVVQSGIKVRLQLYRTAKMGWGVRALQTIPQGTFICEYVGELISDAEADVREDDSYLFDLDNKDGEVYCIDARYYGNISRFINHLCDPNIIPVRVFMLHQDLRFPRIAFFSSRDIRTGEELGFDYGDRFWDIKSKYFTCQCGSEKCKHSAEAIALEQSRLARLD
#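 Enzyme 20 nM + cpd, 15 min RT; add b-H3K9 pep 500 nM / SAM 20 uM; 2 h RT; anti-H3K9me1 Ab 0.5 ug/mL + SA donor / anti-rabbit acceptor beads 20 ug/mL each, 10 min; AlphaScreen read.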
# GLS inh = glutaminase GLS (human) inhibition. GLS enzymatic activity, qHTS titration. Potency, µM (doses to about 45.5 µM), for inactives: top-dose activity change, negative = inhibition, usual class: inhibitors. 410,000 compounds, 0.21% hits; also: % is scaled to controls: 0 for no effect and ±100 for the full control effect
#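 Two-point fluorescence kinetic (t0, 30 min RT) for hKGA; glutamate detected via glutamate oxidase–HRP–Amplex Red. Substrate: 1 mM L-glutamine solution; buffer 45 mM KH2PO4, pH 8.2.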
# BAZ2B inh = inhibitors of human BAZ2B bromodomain. AlphaScreen BAZ2B-H3K14Ac peptide displacement. Q9UIF8. 360,000 compounds, 4.4% hits. Potency, µM (top dose mostly 114 µM), for inactives: top-dose activity change, negative = inhibition, usual class: inhibitors; also: % is scaled to controls: 0 for no effect and ±100 for the full control effect; nearly all actives have a fitted effect of over 60% in size
#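 Multi-concentration screen (max 110 uM) measuring displacement of acetylated histone H3 peptide from BAZ2B by AlphaScreen, using 50 nM protein, 50 nM peptide and 10 ug/mL streptavidin donor plus Ni-chelate acceptor beads.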
# JMJD2A Tudor inh = JMJD2A Tudor domain (human) inhibition; Potency, µM (doses to about 114 µM), for the others: at the top dose activity change, negative = inhibition, most hits filed as inhibitors; AlphaScreen JMJD2A-Tudor / H3K4me3 peptide binding; 390,000 compounds, 4.4% hits; also: % is scaled to controls: 0 for no effect and ±100 for the full control effect; nearly all actives have a fitted effect of over 50% in size
# Active calls of the source: *; u = inconclusive; x = no result given; [ ] = another dose, or the depositor's remark. An excerpt weighted towards active compounds, which were near 10% of everything screened. Calls follow the shape of the dose curve; as a rule, active = well fitted curve in the direction sought with a large enough effect; inconclusive = small, poorly fitted or top-dose-only effect, or another doubt; inactive = no such curve, though single readings can be large; an effect the other way counts as inactive or inconclusive. Potency is read from the fitted curve at half-maximal effect.
SMILES,HP1b binding inh,G9a inh,GLS inh,BAZ2B inh,JMJD2A Tudor inh
O=C1c2ccccc2C(=O)c2c1cccc2N1CCOCC1,40µM*,x,0%,16µM*,35µM*
CSc1ccccc1NC(=O)c1noc2c1CCC2,50µM*,14µM*,-11%,40µM*,50µM*
CCN1CCN(Cc2c(O)ccc3c2O/C(=C\c2ccc(C)cc2)C3=O)CC1,35%,-11%,17%,u,-14%
Cc1ccc(S(=O)(=O)c2n[nH]n3c2nc(=O)c2ccccc23)cc1,30%,26%[59 µM],-5%,-7%,-3%
COc1ccccc1N1CCN(CC(O)COc2ccc3c(c2)OCO3)CC1 (stereo not given),28%,u,64%,u,u
CCc1ccccc1OCCCCN1CCCC1,-45%,16µM*,14%,u,7.9µM*
COc1ccc(NC(=O)CC2C(=O)N(c3ccc(F)cc3)C(=O)N2Cc2cccnc2)cc1 (stereo not given),57%,u,2%,2%,4%
CN(C)CC(CCCCC(CN(C)C)C(=O)c1ccccc1)C(=O)c1ccccc1 (stereo not given),22%,50µM*,8%,-20%,-26%
CCOC(=O)c1[nH]c2cc(OC)c(OC)cc2c1NC(=O)C(C)N1CCN(Cc2ccccc2)CC1 (stereo not given),-15%,45µM*,-2%,u,-26%
OCCN1C2=NCCCN2c2ccccc21,28%,10%,-3%,-17%,-6%
CCc1ccc(NC(=O)c2ccc3c(c2)C(=O)N(Cc2ccco2)C3=O)cc1,20%,50µM*,-11%,u,u
COc1cc(-c2nnc(NC(=O)c3ccco3)o2)cc(OC)c1OC,19%,u,3%,79µM*,u
COc1cc(C(=O)Nc2cc(C)ccc2OCc2cc(=O)n3c(C)csc3n2)cc(OC)c1OC,16%[57 µM],-2%[59 µM],2%,8%,-31%
Cc1ccc(N(CC(=O)NCc2ccc(F)cc2)C(=O)CCC(=O)Nc2ccccn2)cc1C,10%,15%[59 µM],10%,3%,79µM*
CC(=O)c1c(C)[nH]c(C(=O)COC(=O)CCCOc2ccccc2)c1C,11%,-3%,-1%,-15%,-14%
COc1ccnc(N2CCN(c3cccc(C(F)(F)F)c3)CC2)c1C#N,20%,-13%[2.33 µM],-3%,10%,1%
O=C1C(Cl)=C(NCc2cccnc2)C(=O)c2ccccc21,-8%,u,3%,50µM*,-36%
O=C(CCN1C(=O)/C(=C/c2cccs2)SC1=S)Nc1ccc(O)cc1,14%,-8%,0%,-3%,-1%
CN(C)c1ccc(Cl)cc1N,36%,25µM*,11%,u,-5%
O=S(=O)(Nc1ccc2c(c1)nc1n2CCOC1)c1ccccc1,42%,-45%[59 µM],-1%,11%,-32%
COc1ccc(N2CCN(C(=O)c3cc4c(-c5ccccc5F)nn(C)c4s3)CC2)cc1,u,11µM*,-8%,x,11µM*
Cc1nc2c(C)cccn2c(=O)c1NC(=O)c1ccc(Br)o1,30%,0%,1%,-4%,-11%
COc1ccc(C(C)C)cc1S(=O)(=O)NCCc1c(C)[nH]c2c(Cl)cccc12,-12%,u,5%,28µM*,u
O=C(c1ccc(Cl)c(S(=O)(=O)N2CCOCC2)c1)N1CCCCC1,35%,-1%,4%,-34%,-13%
CN(C)S(=O)(=O)c1ccc(C(=O)NCc2ccccc2)cc1,16%,-5%[59 µM],2%,x,3%
SMILES,HP1b binding inh,G9a inh,GLS inh,BAZ2B inh,JMJD2A Tudor inh
O=C(O)CCSc1ccccn1,17%,14µM*,6%,1%,-16%
COc1ccc(/C=N/Nc2nncc3ccccc23)cc1,27%,u,0%,25µM*,28µM*
COc1cc(/C=C2\C(=N)N3N=C(S(C)(=O)=O)SC3=NC2=O)ccc1OCCOc1ccccc1C,u,25µM*,71%,56µM*,u
CCOc1ccc(NC(=O)CN(C)C(=O)c2ccncc2)cc1OCC,46%,40µM*,-3%,-35%,-5%
CCn1c(-c2ccco2)nc2ccccc21,58%,6.3µM*,6%,18%,-23%
Cc1cc(C(=O)N/N=C/c2cccc([N+](=O)[O-])c2)c(C)o1,31%,27%,0%,-27%,-18%
CC(=O)c1c(C)[nH]c(C(=O)NCCc2ccccc2)c1C,-1%,-41%,6%,u,-31%
Cc1ccc(OCCCCn2ccnc2C)c(C)c1,u,2µM*,52%,22µM*,1µM*
COc1ccc(C(=O)Nc2ccc(N3CCCC3)cc2)cc1Br,12%,40µM*,-6%,0%,u
Cc1ccc(SCC(=O)NNC(=O)CCS(=O)(=O)c2ccc(C)cc2)cc1,33%,x,-13%,x,-8%
C=CCNC(=O)CNS(=O)(=O)c1ccc(F)cc1,17%,u,2%,-7%,-7%
Cc1ccccc1OCC(=O)N(Cc1ccc(N(C)C)cc1)C1CCS(=O)(=O)C1 (stereo not given),-14%,32µM*,13%,-46%,u
COc1ccc(C2Nc3ccccc3NC3=C2C(=O)CC(C)(C)C3)cc1O (stereo not given),-5%,-16%,13µM*,-1%,13µM*
O=C(NCC(c1cccs1)S(=O)(=O)c1cccs1)c1ccc(Cl)cc1 (stereo not given),-3%,2%[59 µM],-4%,2%,-11%
CCc1ccc(C2C(C#N)=C(N)OC3=C2C(=O)CCC3)s1 (stereo not given),22%,-22%,0%,-21%,-1%
O=C(Nc1ccc2nc(-c3ccco3)c(-c3ccco3)nc2c1)N1CCCC1,10µM*,x,x,x,14µM*
O=C(Nc1cccc(C(F)(F)F)c1)c1scc2c1OCCO2,3%,1%,1%,1%,50µM*
O=C(COC(=O)c1cccc2c1C(=O)c1ccccc1C2=O)NC1CCCCC1,u,18µM*,5%,40µM*,40µM*
Cc1nc(CNS(=O)(=O)c2cccc(F)c2)cs1,26%,u,1%,-35%,-21%
CCCCN1CC(COCc2ccccc2)Oc2cccc(Oc3ccc(C(C)C)cc3)c2S1(=O)=O (stereo not given),36%,x,-1%,x,1%
COCCN1C(=O)C(=O)/C(=C(/O)c2ccc(S(=O)(=O)N3CCOCC3)cc2)C1c1ccc(O)cc1 (stereo not given),17%,71µM*,0%,u,3%
COc1cccc(C2C3=C(CCCC3=O)Nc3[nH]n(-c4ccccc4)c(=O)c32)c1 (stereo not given),10%,u,1%,-30%,-13%
